Read-out in experiment [1]: Interleukin-1 alpha (IL1a), IL1A (gene 3552)
Description: BSK_KF3CT_IL1a: BioMAP Diversity Plus: KF3CT Assay for Interleukin-1 alpha (IL1a) Biomarker Activity (AID 2283070). The note with it: primary human keratinocytes with fibroblasts; actives raise or lower the signal. In outline: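 Human keratinocyte plus foreskin fibroblast primary co-culture, sampled 24 h after chemical dosing. IL-1a measured by ELISA; responses fitted bidirectionally against DMSO baseline (negative control), so gain or loss of signal both count.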

Read-out in experiment [2]: TIMP metallopeptidase inhibitor 2 (TIMP2), TIMP2 (gene 7077)
Description: BSK_KF3CT_TIMP2: BioMAP Diversity Plus: KF3CT Assay for TIMP metallopeptidase inhibitor 2 (TIMP2) Biomarker Activity (AID 2283071). The settings on record: primary human keratinocytes with fibroblasts; actives raise or lower the signal. In outline: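 Human primary keratinocyte/foreskin fibroblast co-culture dosed with chemical and sampled at 24 h. TIMP-2 levels quantified by ELISA; bidirectional fitting against DMSO negative control as baseline.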

Read-out in experiment [3]: C-C motif chemokine 2 (Homo sapiens) (UniProt P13500)
Briefly: BSK_KF3CT_MCP1: BioMAP Diversity Plus: KF3CT Assay for Monocyte Chemoattractant Protein 1 (MCP1/CCL2) Biomarker Activity (AID 2283073). The settings on record: primary human keratinocytes with fibroblasts; actives raise or lower the signal. In outline:
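Human keratinocyte plus foreskin fibroblast primary co-culture exposed to chemical for 24 h. MCP-1 levels measured by ELISA. Bidirectional curve fitting relative to DMSO negative control as baseline.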

Read-out in experiment [4]: Matrix Metallopeptidase 9 (MMP9), MMP9 (gene 4318)
Description: BSK_KF3CT_MMP9: BioMAP Diversity Plus: KF3CT Assay for Matrix Metallopeptidase 9 (MMP9) Biomarker Activity (AID 2283074). The settings on record: primary human keratinocytes with fibroblasts; actives raise or lower the signal. The essentials: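 Keratinocyte plus foreskin fibroblast human primary skin co-culture was dosed with chemical and MMP-9 was quantified by ELISA 24 h later. Bidirectional curve fitting used DMSO as negative control and activity baseline.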

Read-out in experiment [5]: CD40, CD40 (gene 958)
Description: BSK_LPS_CD40: BioMAP Diversity Plus: LPS Assay for CD40 Biomarker Activity (AID 2283076). The settings on record: primary human HUVEC with PBMC; actives raise or lower the signal. The essentials:
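Primary human umbilical vein endothelial cells co-cultured with peripheral blood mononuclear cells, LPS-stimulated, were dosed with chemical and read 24 h later. CD40 levels were measured by ELISA and fitted bidirectionally against DMSO as negative control and baseline.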

Read-out in experiment [6]: E-selectin (Homo sapiens) (UniProt P16581)
Briefly: BSK_LPS_Eselectin: BioMAP Diversity Plus: LPS Assay for Eselectin Biomarker Activity (AID 2283077). The settings on record: primary human HUVEC with PBMC; actives raise or lower the signal. In outline:
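Human umbilical vein endothelial cells co-cultured with peripheral blood mononuclear cells under LPS stimulation; E-selectin measured by ELISA 24 h after chemical dosing. Activity fitted bidirectionally against DMSO as negative control and baseline.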

Read-out in experiment [7]: Interleukin-8 (IL8), CXCL8 (gene 3576)
Description: BSK_LPS_IL8: BioMAP Diversity Plus: LPS Assay for Interleukin-8 (IL8) Biomarker Activity (AID 2283078). The note with it: primary human HUVEC with PBMC; actives raise or lower the signal. In outline: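 Human umbilical vein endothelial cells co-cultured with PBMC were stimulated with LPS; IL-8 levels were measured by ELISA 24 h after chemical dosing. Activity was fitted bidirectionally against DMSO as negative control and baseline.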

Experiment [8] is described as follows: BSK_LPS_SRB: Viability Assessment in the BioMAP Diversity Plus: LPS Assay (AID 2283079).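 Also: total protein by sulforhodamine B absorbance as a cytotoxicity measure; measured one day after compound addition.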 The note with it: primary human HUVEC with PBMC. In outline: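 Human umbilical vein endothelial cells co-cultured with PBMC (LPS system) were dosed for 24 h. Total protein was stained with 0.1% sulforhodamine B after 10% TCA fixation, read at 560 nm, and fitted bidirectionally against DMSO baseline.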

Read-out in experiment [9]: Interleukin-1 alpha (IL1a), IL1A (gene 3552)
Briefly: BSK_LPS_IL1a: BioMAP Diversity Plus: LPS Assay for Interleukin-1 alpha (IL1a) Biomarker Activity (AID 2283080). The note with it: primary human HUVEC with PBMC; actives raise or lower the signal. In outline: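 Human umbilical vein endothelial cells co-cultured with peripheral blood mononuclear cells were LPS-stimulated and exposed to test chemicals for 24 h. IL-1 alpha was quantified by ELISA, with bidirectional curve fitting against DMSO as the negative control and baseline.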

Read-out in experiment [10]: Monocyte Chemoattractant Protein-1 (MCP1), CCL2 (gene 6347)
Description: BSK_LPS_MCP1: BioMAP Diversity Plus: LPS Assay for Monocyte Chemoattractant Protein-1 (MCP1) Biomarker Activity (AID 2283081).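 As to AC50: secreted MCP-1 protein quantified by ELISA in culture supernatant.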 The settings on record: primary human HUVEC with PBMC; actives raise or lower the signal. The essentials:
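HUVEC plus PBMC co-culture (human primary cells, LPS system) exposed to test chemical for 24 h; MCP-1 measured by ELISA. Bidirectional curve fitting against DMSO baseline; parallel SRB total-protein staining flags overt cytotoxicity.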

Experiment [11] in a line: BSK_LPS_PGE2: BioMAP Diversity Plus: LPS Assay for Prostaglandin E2 (PGE2) Biomarker Activity (AID 2283082). The note with it: primary human HUVEC with PBMC; actives raise or lower the signal. The essentials: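 HUVEC plus PBMC co-culture stimulated with LPS; secreted PGE2 quantified by ELISA 24 h after chemical dosing. Activity fitted bidirectionally against DMSO as negative control and baseline; parallel SRB total-protein staining served as cytotoxicity check.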

Read-out in experiment [12]: Macrophage colony-stimulating factor (MCSF), CSF1 (gene 1435)
Description: BSK_LPS_MCSF: BioMAP Diversity Plus: LPS Assay for Macrophage colony-stimulating factor (MCSF) Biomarker Activity (AID 2283083). The note with it: primary human HUVEC with PBMC; actives raise or lower the signal. The essentials:
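Human umbilical vein endothelial cells co-cultured with peripheral blood mononuclear cells were exposed to compound for 24 h. M-CSF levels were measured by ELISA, and bidirectional curve fitting used DMSO as the negative control and baseline.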

Read-out in experiment [13]: Tissue Factor, F3 (gene 2152)
Briefly: BSK_LPS_TissueFactor: BioMAP Diversity Plus: LPS Assay for Tissue Factor Biomarker Activity (AID 2283084). The settings on record: primary human HUVEC with PBMC; actives raise or lower the signal. In outline:
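Human umbilical vein endothelial cells co-cultured with peripheral blood mononuclear cells were dosed and stimulated with LPS. Cell-surface CD142 was quantified by ELISA at 24 h. Activity was fitted bidirectionally against DMSO baseline.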

Read-out in experiment [14]: Tumor necrosis factor (Homo sapiens) (UniProt P01375)
Description: BSK_LPS_TNFa: BioMAP Diversity Plus: LPS Assay for Tumour Necrosis Factor alpha (TNFa) Biomarker Activity (AID 2283085).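 As to AC50: TNFa protein level quantified by ELISA in the co-culture.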 The settings on record: primary human HUVEC with PBMC; actives raise or lower the signal. The essentials:
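Human umbilical vein endothelial cells co-cultured with PBMC were exposed to test chemical and TNFa measured by ELISA 24 h after dosing. Bidirectional curve fitting was done relative to DMSO as negative control and baseline.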

Read-out in experiment [15]: Vascular cell adhesion molecule 1 (VCAM1), VCAM1 (gene 7412)
Description: BSK_LPS_VCAM1: BioMAP Diversity Plus: LPS Assay for Vascular cell adhesion molecule 1 (VCAM1) Biomarker Activity (AID 2283086). The settings on record: primary human HUVEC with PBMC; actives raise or lower the signal. The essentials: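 Human umbilical vein endothelial cells co-cultured with peripheral blood mononuclear cells under LPS stimulation were exposed to test chemical for 24 h. VCAM-1 levels were then measured by ELISA, with bidirectional curve fitting relative to DMSO as negative control and baseline.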

Read-out in another experiment: CD38, CD38 (gene 952)
Briefly: BSK_SAg_CD38: BioMAP Diversity Plus: SAg Assay for CD38 Biomarker Activity (AID 2283087). The note with it: primary human HUVEC with PBMC; actives raise or lower the signal. The essentials:
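Fluorescence ELISA of cell-surface CD38 served as the read-out, with either increase or decrease fitted against DMSO controls. Cells were a human umbilical vein endothelium plus PBMC co-culture under SEB/TSST-1 stimulation, measured 24 h after dosing.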

Read-out in experiment [16]: CD40, CD40 (gene 958)
Briefly: BSK_SAg_CD40: BioMAP Diversity Plus: SAg Assay for CD40 Biomarker Activity (AID 2283088). The settings on record: primary human HUVEC with PBMC; actives raise or lower the signal. In outline:
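Human umbilical vein endothelial cells co-cultured with PBMC; CD40 levels measured by ELISA with fluorescence read-out 24 h after chemical dosing. Gain or loss of signal fitted bidirectionally against DMSO baseline.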

Read-out in the next experiment: CD69, CD69 (gene 969)
Description: BSK_SAg_CD69: BioMAP Diversity Plus: SAg Assay for CD69 Biomarker Activity (AID 2283089). The settings on record: primary human HUVEC with PBMC; actives raise or lower the signal. In outline:
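Values derive from bidirectional fitting relative to DMSO vehicle. Cells: umbilical vein endothelium plus peripheral blood mononuclear cells, treated 24 h before fluorescent ELISA for CD69.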

Read-out in experiment [17]: urokinase plasminogen activator (uPA), PLAU (gene 5328)
Briefly: BSK_KF3CT_uPA: BioMAP Diversity Plus: KF3CT Assay for urokinase plasminogen activator (uPA) Biomarker Activity (AID 2283075). The note with it: primary human keratinocytes with fibroblasts; actives raise or lower the signal. The essentials:
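Human keratinocyte plus foreskin fibroblast primary co-culture exposed to chemical for 24 h. uPA levels were quantified by ELISA, and activity was fitted bidirectionally against a DMSO negative-control baseline.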

Values joined by “and” are separate entries in the source; they are usually repeats but may differ in a detail not shown here. Identical values can stand only once. The source holds several records for some structures; these can differ, active in one and inactive in another. Active and inactive are the calls of the source. The calls were made as follows: active = hit-call score of the fitted dose curve at least 0.9, where 1 is the maximum; inactive = score below 0.9.

Sequence of Tumor necrosis factor (Homo sapiens) (P01375 whole entry, looked up): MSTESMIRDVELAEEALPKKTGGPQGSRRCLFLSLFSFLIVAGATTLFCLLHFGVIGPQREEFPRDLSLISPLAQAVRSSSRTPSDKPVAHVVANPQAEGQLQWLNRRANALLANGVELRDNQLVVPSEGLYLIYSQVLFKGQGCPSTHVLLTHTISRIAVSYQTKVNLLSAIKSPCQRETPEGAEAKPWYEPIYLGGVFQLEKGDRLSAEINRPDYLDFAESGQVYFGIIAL
Sequence of E-selectin (Homo sapiens) (P16581 whole entry, looked up): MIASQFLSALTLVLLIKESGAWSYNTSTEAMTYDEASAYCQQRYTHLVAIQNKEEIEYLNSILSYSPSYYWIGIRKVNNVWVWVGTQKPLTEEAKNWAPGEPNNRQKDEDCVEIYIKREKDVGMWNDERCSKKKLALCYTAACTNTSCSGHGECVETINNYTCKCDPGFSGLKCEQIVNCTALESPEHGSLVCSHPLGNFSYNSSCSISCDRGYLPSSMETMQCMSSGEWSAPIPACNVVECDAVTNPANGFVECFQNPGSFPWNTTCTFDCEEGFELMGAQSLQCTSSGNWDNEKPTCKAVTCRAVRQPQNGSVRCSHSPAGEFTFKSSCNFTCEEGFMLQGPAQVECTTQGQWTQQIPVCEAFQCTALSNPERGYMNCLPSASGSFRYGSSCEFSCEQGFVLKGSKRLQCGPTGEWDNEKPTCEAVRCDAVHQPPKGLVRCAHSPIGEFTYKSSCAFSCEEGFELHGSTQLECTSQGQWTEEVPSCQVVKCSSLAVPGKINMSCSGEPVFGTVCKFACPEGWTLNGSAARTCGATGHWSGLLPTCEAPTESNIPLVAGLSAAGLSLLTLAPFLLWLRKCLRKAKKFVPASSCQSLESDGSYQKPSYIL

For `O=S(=O)(OCC(F)(F)F)C(F)(F)C(F)(F)C(F)(F)C(F)(F)F`, the outcome in experiment [1] is “inactive”; in [2] it was “inactive”; in [3], “inactive”; in experiment [4], “inactive”; in the experiment with CD40, CD40 (gene 958) [5], “inactive”; in [6], “inactive”. The outcome in experiment [7], in [8], in [9], in experiment [10], in experiment [11] and in experiment [12] was inactive. Further, the outcome in experiment [13] was “inactive”; in [15], “inactive”; in the experiment with CD38, CD38 (gene 952) it was “inactive”; in the experiment with CD40, CD40 (gene 958) [16], “inactive”; in the experiment with CD69, CD69 (gene 969) it was “inactive”. Moreover, the AC50 was 24.3 µM (active) with CD40, CD40 (gene 958) [5]; 41.4 µM (active) in experiment [6]; 30 µM (active) in [9]; 20.6 µM (active) in experiment [10]; 9.88 µM (active) in experiment [13]; 43.7 µM (active) and 16.3 µM (active) in [14].
For the compound `CCOC(=O)CC(=O)C(F)(F)C(F)(F)F`, the outcome in experiment [1] was “inactive”; in experiment [2] it was “inactive”; in experiment [3], “inactive”; in [4], “inactive”; in experiment [17] it was “inactive”; in the experiment with CD40, CD40 (gene 958) [5] it was “inactive”. Moreover, the result in experiment [6], in experiment [7], in [8], in [9], in experiment [10] and in experiment [11] was inactive. Moreover, the outcome was “inactive” in experiment [12]; “inactive” in experiment [13]; “inactive” in [14]; “inactive” in [15]; “inactive” in the experiment with CD38, CD38 (gene 952); “inactive” in the experiment with CD40, CD40 (gene 958) [16]. The outcome with CD69, CD69 (gene 969) was inactive.
As for `NC(=O)C(F)(F)C(F)(F)C(F)(F)F`, the outcome in experiment [1] was “inactive”; in [2], “inactive”; in experiment [3], “inactive”; in experiment [4] it was “inactive”; in experiment [17] it was “inactive”; in the experiment with CD40, CD40 (gene 958) [5], “inactive”. Besides, the outcome in [6], in experiment [7], in experiment [8], in experiment [9], in experiment [10] and in experiment [11] was inactive. The outcome in experiment [12] was “inactive”; in experiment [13] it was “inactive”; in experiment [14], “inactive”; in experiment [15], “inactive”; in the experiment with CD38, CD38 (gene 952), “inactive”; in the experiment with CD40, CD40 (gene 958) [16] it was “inactive”. Besides, the result with CD69, CD69 (gene 969) was inactive.
For the compound `O=C(F)C1(F)C(F)(F)C(F)(F)C(F)(F)C(F)(F)C1(F)F`, the outcome is “inactive” in [1]; “inactive” in experiment [2]; “inactive” in [3]; “inactive” in experiment [4]; “inactive” in the experiment with CD40, CD40 (gene 958) [5]; “inactive” in experiment [6]. In addition, the outcome in [7], in experiment [8], in [9], in experiment [10], in experiment [11] and in [12] was inactive. Besides, the outcome in [13] was “inactive”; in [14] it was “inactive”; in experiment [15], “inactive”; with CD38, CD38 (gene 952) it was “inactive”; in the experiment with CD40, CD40 (gene 958) [16], “inactive”; with CD69, CD69 (gene 969), “inactive”.
On to `FC(F)(F)C(F)(F)C(F)(F)C(F)(F)C(F)(F)C(F)(F)CC[Si](Cl)(Cl)Cl`, for which the outcome in experiment [1] was “inactive”; in [2] it was “inactive”; in experiment [3], “inactive”; in [4], “inactive”; in [17], “inactive”; in the experiment with CD40, CD40 (gene 958) [5], “inactive”. Further, the outcome in experiment [6], in experiment [7], in experiment [8], in experiment [9], in experiment [10] and in experiment [11] was inactive. Also, the outcome in experiment [12] is “inactive”; in experiment [13], “inactive”; in [14], “inactive”; in experiment [15], “inactive”; with CD38, CD38 (gene 952), “inactive”; with CD40, CD40 (gene 958) [16], “inactive”. Further, the outcome with CD69, CD69 (gene 969) was inactive. Moreover, in [10], the half-maximal activity concentration (AC50) is 0.219 µM (active).

These data come from PubChem BioAssay (EPA / NIEHS).
